Among all 400,000 compounds or so, about 2,100 (0.53%) were called active. About 14% were inconclusive and are not listed. No rule for the calls is given here. The full list was thinned out, with actives kept by preference.

In this assay the target is Ataxin-2 (Homo sapiens) (UniProt Q99700). Briefly: qHTS for Inhibitors of ATXN expression. The format is functional. In general terms: Quantitative high-throughput screening tests each substance at several concentrations.
Ataxin-2 (Homo sapiens), sequence (Q99700 whole entry): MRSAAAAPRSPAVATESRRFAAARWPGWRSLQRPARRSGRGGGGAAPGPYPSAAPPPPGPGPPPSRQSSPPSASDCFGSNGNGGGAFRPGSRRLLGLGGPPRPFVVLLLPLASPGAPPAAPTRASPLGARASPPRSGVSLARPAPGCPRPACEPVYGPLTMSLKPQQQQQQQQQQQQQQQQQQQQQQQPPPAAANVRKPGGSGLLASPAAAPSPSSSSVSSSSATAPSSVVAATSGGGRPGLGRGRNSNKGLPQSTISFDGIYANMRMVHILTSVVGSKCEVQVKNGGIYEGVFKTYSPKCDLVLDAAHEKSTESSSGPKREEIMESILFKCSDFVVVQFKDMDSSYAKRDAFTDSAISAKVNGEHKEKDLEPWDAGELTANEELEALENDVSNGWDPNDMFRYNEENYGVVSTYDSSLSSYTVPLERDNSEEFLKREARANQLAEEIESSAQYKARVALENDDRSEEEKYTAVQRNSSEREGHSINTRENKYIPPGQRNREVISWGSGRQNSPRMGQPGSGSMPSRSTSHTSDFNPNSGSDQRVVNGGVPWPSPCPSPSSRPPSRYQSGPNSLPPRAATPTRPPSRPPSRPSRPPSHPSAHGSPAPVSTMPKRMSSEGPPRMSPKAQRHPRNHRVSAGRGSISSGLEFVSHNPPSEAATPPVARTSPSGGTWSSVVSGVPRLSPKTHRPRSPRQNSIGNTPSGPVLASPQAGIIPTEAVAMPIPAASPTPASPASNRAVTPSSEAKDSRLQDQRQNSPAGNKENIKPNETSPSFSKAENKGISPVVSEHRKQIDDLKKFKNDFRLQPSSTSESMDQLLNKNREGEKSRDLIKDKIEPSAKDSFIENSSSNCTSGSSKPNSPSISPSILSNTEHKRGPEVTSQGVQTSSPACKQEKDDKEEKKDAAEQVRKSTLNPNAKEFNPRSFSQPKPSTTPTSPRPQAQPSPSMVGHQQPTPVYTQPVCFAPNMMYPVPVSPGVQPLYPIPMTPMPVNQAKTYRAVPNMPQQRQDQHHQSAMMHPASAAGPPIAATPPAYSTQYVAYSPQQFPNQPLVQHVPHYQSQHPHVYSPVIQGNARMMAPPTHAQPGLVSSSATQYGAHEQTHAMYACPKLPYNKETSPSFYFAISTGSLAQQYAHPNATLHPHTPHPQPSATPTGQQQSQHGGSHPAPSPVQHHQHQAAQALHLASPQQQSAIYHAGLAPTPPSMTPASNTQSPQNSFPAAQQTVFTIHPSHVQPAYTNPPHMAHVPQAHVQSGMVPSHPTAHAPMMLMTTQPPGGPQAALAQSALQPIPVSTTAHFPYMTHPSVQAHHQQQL
On to `O=C(COC(=O)c1ccc2ccccc2c1)NCCCc1ccccc1`, for which the Potency result is “inactive”. Consider `Cc1cccc(NC(=O)CNC(=O)Cn2ncc(Cl)c(Cl)c2=O)c1C`, for which the Potency was 21.2 µM (active). As for `Cc1ccc(C2=CC(c3ccc(N(C)C)cc3)n3nnnc3N2)cc1` (stereo not given), the Potency result is “inactive”. Next, `CCCCn1c(=O)[nH]c2nc3cc(N)ccc3nc2c1=O`: “inactive”; `COc1ccc(C2NS(=O)(=O)N=C2N)cc1` (stereo not given): “inactive”. Take `COc1cccc2cc(C(=O)NCc3ccc(Cl)cc3)c(=O)oc12`: the Potency entry was “inactive”. As for `CCCn1nc(NC(=O)COC)c2cc3cccc(C)c3nc21`, the Potency result is “inactive”. As to `N#Cc1ccc(C(=O)OCC(=O)Nc2cccnc2Cl)cc1`, the Potency result is “inactive”. Take `COc1ccc(-c2nnc(-c3ccccc3)o2)cc1OC`: the Potency result is “inactive”. For `O=C1c2cccc3c(N4CCCCC4)ccc(c23)C(=O)N1c1ccccc1O`, the Potency entry is “inactive”. To `COc1cc2nc(/C=C/c3cc(OC)c(OC)c(OC)c3)sc2cc1SC` belongs “inactive”.

Consider `Nc1ccc(C(=O)NCc2ccccc2)cc1`, for which the Potency entry was “inactive”. For `Cc1nn(-c2ccccc2)c(N2CCCC2)c1/C=N/Nc1ccc(S(=O)(=O)Nc2ccccc2)cc1[N+](=O)[O-]`, the Potency is 31.6 µM (active). With `Cc1ccc(NCC(=O)N/N=C/c2cccc(Br)c2)cc1`, the Potency entry was “inactive”.

`CCCCN(C)C(=O)c1ccc2c(c1)N(Cc1cccc(F)c1)C(=O)c1ccccc1S2`: the Potency is 25.1 µM (active). To `CCCN(CCC)CCNC(=O)CCC(=O)Nc1ccc2nc(N3CCOCC3)cc(C)c2c1` belongs “inactive”; to `O/N=C/c1cc2ccccc2n1Cc1ccccc1F`, “inactive”; to `CC(C)(C)c1ccc(OCC(=O)Nc2ccc3c4c(cccc24)C(=O)NC3=O)cc1`, “inactive”.

For `CC1CCCCC1NC(=O)CCn1c(=S)[nH]c2ccccc2c1=O` (stereo not given), the Potency result is “inactive”. Next, `CC(=O)Nc1cc(OC(C)=O)c2nonc2c1OC(C)=O`: 39.8 µM (active); `COc1ccc(OC)c(NC(=O)c2nc3ccccc3s2)c1`: “inactive”; `Cc1cc(C2(c3ccc(O)c(C)c3)C(=O)N(C)c3ccc(Br)cc32)ccc1O`: 44.7 µM (active). As for `COCC(=O)Nc1nc2n(n1)C(c1ccccc1)CC(c1ccc(OC)cc1)N2` (stereo not given), the Potency entry was “inactive”. Regarding `CCCc1cnc(Nc2nc(C(N)Cc3ccc(C(F)(F)F)cc3)cs2)nc1` (stereo not given), the Potency was 22.4 µM (active). Regarding `O=c1oc2ccc(Br)cc2cc1S(=O)(=O)c1ccc(F)cc1`, the Potency entry was “inactive”.

Turning to `CC(C)n1c(=N)c(C(=O)NCCc2ccccc2)cc2c(=O)n3ccccc3nc21`, the Potency entry is “inactive”. In the case of `O=C(NCCN1C(=O)S/C(=C\c2ccc(Cl)c([N+](=O)[O-])c2)C1=O)C1=COCCO1`, the Potency was 25.1 µM (active).

Consider `O=C(Nc1cccc(S(=O)(=O)N2CCCCC2)c1)c1ccc(OCC2CCCO2)cc1` (stereo not given), for which the Potency result is “inactive”. To `Cc1ccc(S(=O)(=O)c2nnn3c2nc(NC2CCN(Cc4ccccc4)CC2)c2ccccc23)cc1C` belongs 39.8 µM (active); to `O=C(Nc1ccc(F)cc1F)c1cc(Cl)sc1Cl`, “inactive”. To `O=C(NCc1ccco1)c1cccc2c1C(=O)c1ccc(N3CCC(Cc4ccccc4)CC3)cc1S2(=O)=O` belongs “inactive”; to `CCN(CC)CCCN(Cc1cc2cc3c(cc2nc1O)OCO3)C(S)=Nc1ccc(OC)cc1`, “inactive”; to `CCc1nnc(NC(=O)c2ccc(Br)o2)s1`, “inactive”. Next, `COc1ccccc1-c1ccc(/C=C2\C=CC(=O)O2)o1`: “inactive”; `CCN(CC)C(=O)c1cc(-c2ccc3c(c2)OCO3)on1`: “inactive”; `O=C1C=C(C#Cc2ccc(Oc3ccccc3)cc2)C[C@@H](c2ccc(F)cc2)C1`: 28.2 µM (active).

For the compound `O=c1c2ccccc2c(-c2ccc(F)cc2)nn1-c1ccc(C(F)(F)F)cc1`, the Potency entry is “inactive”. To `COc1ccc(-c2cc(C(F)(F)F)n3nc(C(=O)NCCN4CCOCC4)cc3n2)cc1` belongs “inactive”; to `CCOC(=O)c1ccc(N2C(=O)c3[nH]nc(-c4ccccc4)c3C2c2ccc(CC)cc2)cc1` (stereo not given), 39.8 µM (active); to `Cc1cc(N2CCOCC2)ccc1/C=C1/SC(=O)NC1=O`, “inactive”. As to `CCCCNC(=O)C[C@@H]1C[C@@]2(C(=O)OC)CCCCC=C2N(CCC2=CCCCC2)C1=O`, the Potency is 39.8 µM (active). For the compound `O=C(N/N=C/c1cc2c3c(c1O)CCCN3CCC2)c1ccccc1O`, the Potency entry is “inactive”. Next, `O=C(Nc1ccc2nc(-c3ccco3)c(-c3ccco3)nc2c1)N1CCCCCC1`: “inactive”. As to `CCOC(=O)C1C(=O)C=C(c2ccc(NS(C)(=O)=O)cc2)CC1c1ccco1` (stereo not given), the Potency result was “inactive”. Regarding `CCCn1nnc(NC(=S)NC(=O)c2ccccc2OC)n1`, the Potency result is “inactive”. Consider `COCCN1C=C(C(=O)OC)C(c2ccccc2C(F)(F)F)C(C(=O)OC)=C1`, for which the Potency result is “inactive”. Take `NC1=Nc2cccc3cccc1c23`: the Potency entry is “inactive”.

In the case of `Nc1ccc2c(C(F)(F)F)cc(=O)oc2c1`, the Potency entry was “inactive”.

For `COc1ccc(/C=C/C(=O)Oc2ccc(/C=N/NC(=O)c3ccccc3)cc2)cc1OC`, the Potency was 31.6 µM (active).

Turning to `O=C(CCn1nnc2ccccc21)N/N=C\Cc1ccccc1`, the Potency result is “inactive”.

Consider `CCOc1ccc(CCNC(=O)C2CCCN(c3nnc(C)c4c(C)n(-c5ccccc5)nc34)C2)cc1` (stereo not given), for which the Potency is 31.6 µM (active). For `Cc1c(CN2CCC(CO)(Cc3cccc(C(F)(F)F)c3)CC2)c2ccccc2n1C`, the Potency was 39.8 µM (active). Take `Cc1ccc(C(C)NC(=O)C23CC4CC(CC(C4)C2)C3)cc1` (stereo not given): the Potency result is “inactive”. To `O=C(COC(=O)c1c(F)cccc1F)NC(=O)NCc1ccccc1` belongs “inactive”.

Take `COC(=O)c1ccc(N2C(c3cc(OC)cc(OC)c3)=Cc3ccc(-c4cccnc4)cc3C2CC(=O)C2CC2)cc1` (stereo not given): the Potency result is “inactive”. As to `COCCCn1c(=N)c(C(=O)NCc2cccnc2)cc2c(=O)n3cc(C)ccc3nc21`, the Potency entry is “inactive”.

With `CC(NC(=O)CNC(=O)C(Cc1ccccc1)NC(=O)OCc1ccccc1)C(N)=O` (stereo not given), the Potency entry was “inactive”.

As to `COc1ccc(CN2CCN(CC3CC3)CC2CCO)c(C)c1C` (stereo not given), the Potency result was “inactive”. For the compound `CCCCc1c(-c2cccc(OC)c2)ncn1CCc1ccccc1OC`, the Potency is 39.8 µM (active). Turning to `COc1ccc(-c2cc(-c3cccs3)c(C#N)c(SCC(=O)NCc3ccccc3OC)n2)cc1`, the Potency is 35.5 µM (active). With `O=C(c1cn(-c2ccccc2)nc1-c1cccnc1)N1CCN(S(=O)(=O)c2ccccc2F)CC1`, the Potency result was “inactive”.

As for `CCc1nc2ccc(C(=O)N3CCN(c4cc(C)ccc4C)CC3)cc2nc1CC`, the Potency result was “inactive”. `CCOC(=O)c1cc([N+](=O)[O-])cc([N+](=O)[O-])c1Sc1[nH]cnc2ncnc1-2`: the Potency is 29.9 µM (active). As to `CCCCCCN1C[C@H](n2cc(C3CC3)nn2)[C@@H](O)C[C@@H]1c1ccc(C)cc1`, the Potency was 35.5 µM (active).

Turning to `COc1ccc(C(=O)c2sc3nc(-c4ccccc4)ccc3c2N)cc1`, the Potency result was “inactive”. Next, `Cc1ccc(C)c(OCCn2c(C3CC(=O)N(Cc4ccc(F)cc4)C3)nc3ccccc32)c1` (stereo not given): 39.8 µM (active); `CN(/N=C/c1cc(Br)cc(Br)c1O)c1cccc(C(F)(F)F)n1`: “inactive”; `CCC(=O)Oc1ccc2c(c1)OC1(OC(C)=O)OC(C)CC1=C2C` (stereo not given): “inactive”. As to `COc1ccc(C(CNC(=O)COc2c(C)cc(C)cc2C)N2CCOCC2)cc1` (stereo not given), the Potency entry was “inactive”. Consider `N#Cc1ccc(NC(=O)CSc2nc3nc(O)cc(O)c3s2)cc1`, for which the Potency result was “inactive”.
